Bioassay records from PubChem BioAssay.
Most compounds without a hit are left out; they make up all but 0.37% or so of the library.
Rac1 wt modul: alters GTP binding to wildtype human Rac1 | GST-Rac1 beads, fluorescent GTP binding, flow cytometry; actives lie on both sides; 0 = cold GTP competed, 100 = untreated | P63000 | 190,000 compounds, 0.27% hits | AID 757 | GTP binding activity (% of control), % at 10 µM;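 active means GTP binding activity at least 20 points away from the 100% control level, either lower or higher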
Rac1 act GTP bind: human Rac1 activated mutant GTP binding change; P63000; GST-Rac1 activated beads, fluorescent GTP binding, flow cytometry; actives lie on both sides; 100% means binding = to untreated wells; percent activity (GTP binding), % at 10 µM; AID 764; 190,000 compounds, 0.11% hits;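 active means GTP binding at least 20 percentage points away from the 100% baseline, in either direction, so actives lie on both sides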
Rab2A wt mod: changes GTP binding to wildtype dog Rab2A, up or down. GTP binding activity, % at 10 µM. P61105. AID 760. 190,000 compounds, 0.19% hits. GST-Rab2 wt beads, Bodipy-GTP binding, flow cytometry;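 active means GTP binding activity at least 20 points away from 100%, either lowered or raised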
HRas wt GTP bind: modulators of GTP binding to human HRas wildtype; P01112; GST-Ras wt beads, Bodipy-FL-GTP binding, flow cytometry; actives lie on both sides; GTP binding activity, % at 10 µM; 190,000 compounds, 0.14% hits;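 active means GTP binding activity at least 20% away from the 100% baseline, either lowered as inhibitor or raised as activator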
Target sequence (P01112 whole entry, looked up): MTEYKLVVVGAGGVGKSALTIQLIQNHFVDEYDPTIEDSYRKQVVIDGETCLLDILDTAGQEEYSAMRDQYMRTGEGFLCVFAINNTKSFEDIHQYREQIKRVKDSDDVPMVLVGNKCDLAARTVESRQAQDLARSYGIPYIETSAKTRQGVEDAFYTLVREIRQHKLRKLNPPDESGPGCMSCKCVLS
Rab7 wt GTP bind: modulators of GTP binding to dog Rab7 wildtype GTPase; GST-Rab7 beads, fluorescent GTP binding, flow cytometry; actives lie on both sides; untreated = 100%, excess cold GTP = 0%; 190,000 compounds, 0.055% hits; GTP binding activity (percent of control), % at 10 µM;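 active means fluorescent GTP binding to Rab7 beads changed by at least 20 points from the 100% baseline, either direction, mostly lower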;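 further: median green fluorescence of bound Bodipy-FL-GTP per Rab7 bead population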
Cdc42 wt: changes GTP binding to wildtype human Cdc42 | 190,000 compounds, 0.2% hits | percent activity (GTP binding), % at 10 µM | P60953 | GST-Cdc42 beads, Bodipy-GTP binding, flow cytometry; actives lie on both sides;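 active means percent activity GTP binding at least 20 points away from the 100% baseline, either down as inhibitor or up as activator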;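 further: median bead fluorescence of bound Bodipy-FL-GTP at 100 nM; below 100% means less GTP binding so inhibitor and above means activator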
Target sequence (P60953 whole entry, looked up): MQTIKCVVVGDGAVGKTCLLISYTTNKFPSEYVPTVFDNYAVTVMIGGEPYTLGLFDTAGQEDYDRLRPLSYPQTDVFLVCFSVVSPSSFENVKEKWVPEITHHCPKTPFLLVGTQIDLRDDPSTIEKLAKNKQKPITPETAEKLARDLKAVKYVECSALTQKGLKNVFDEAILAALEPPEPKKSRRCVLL
Numbers stand for hits; – = inactive; ? = inconclusive; [ ] = dose if it differs, or a comment.

SMILES	Rac1 wt modul	Rac1 act GTP bind	Rab2A wt mod	HRas wt GTP bind	Rab7 wt GTP bind	Cdc42 wt
COc1cccc(NC(=O)CN2CCN(c3ccc(F)cc3)CC2)c1	–	–	–	–	–	–
O=C(CSc1nnc2c(Cl)cc(Cl)cn12)N1CCN(c2ccc(F)cc2)CC1	–	–	–	–	–	–
Cc1nn(-c2ccccc2)c2sc(-c3nnc(SCC(=O)O)o3)cc12	–	–	–	–	–	–
Cc1ccc(-c2csc3nc4c5ccccc5c(NCCCN(C)C)nn4c(=O)c23)cc1	79.0	–	77.0	73.0	–	72.0
CN(NC(=O)CN1C(=O)c2ccccc2C1=O)C1=NS(=O)(=O)c2ccccc21	–	–	–	–	–	–
N#Cc1c2nc3ccccc3nc2n2cc(NC(=O)c3ccc(F)cc3)ccc12	79.0	–	77.0	–	–	–
CCOc1ccc(C2=Nn3c(nnc3-c3ccco3)SC2)cc1	–	–	76	77	–	77
Cc1ccc(C(=O)Nc2ccnc(-c3cccnc3)n2)cc1	–	–	–	–	–	–
Cc1cc(-c2n[nH]c(=S)n2/N=C/c2cc([N+](=O)[O-])ccc2Cl)n[nH]1	71	–	74	77	–	–
COc1cc(C)c2c(c1C=O)Oc1c(c(C)c(O)c3c1C(O)OC3=O)OC2=O (configuration not stated)	–	76.0	–	–	–	78.0
CC(C)CN=Cc1c(O)c([N+](=O)[O-])cc2oc3c(c12)CCCC3	–	–	–	–	–	–
CCOC(=O)c1c(CSc2ccccc2)n(C)c2cc(Br)c(OCC(O)CNC(CO)(CO)CO)cc12 (configuration not stated)	120.0[activator]	–	–	–	–	–
O=S1(=O)N=C(N(CCO)/N=C/c2ccccc2)c2ccccc21	70.0	–	70.0	72.0	–	71.0
O=C(O)c1ccccc1C(=O)OCc1ccccc1	160.0[activator]	?	134.0[activator]	136.0[activator]	?	–
O=C(Nc1nc2ccccc2[nH]1)c1ccc(F)cc1	–	–	–	–	–	–
O=[N+]([O-])c1cc(-c2ncccn2)c([N+](=O)[O-])s1	–	76	–	–	–	–
CCC(SC1=N/C(=C/c2ccccc2)C(=O)N1c1ccccc1)C(=O)Nc1cc(C)on1 (configuration not stated)	–	–	–	–	–	–
COc1ccc(N=C2C(=O)N3c4c(cccc42)C(C)=CC3(C)C)cc1	–	–	–	–	–	–
Cc1cc(=O)[nH]c2ccccc12	–	–	–	–	–	–
CC(=O)OC(C(=O)NC1CCCCC1)c1ccc(Cl)c(Cl)c1 (configuration not stated)	29.0	31.0	33.0	35.0	22.0	35.0
CCOc1ccc2ccccc2c1/C=N/n1cncn1	130.0[activator]	–	–	–	–	–
Cc1ccc(/C=C/C(=O)c2ccccc(=O)c2O)cc1C	–	74	–	–	–	78
CCOc1cccc(Nc2cc3n(c(=O)n2)CCc2cc(OC)c(OC)cc2-3)c1	78	–	–	–	–	–
CCOc1ccc2c(c1)c(N=NC(=N)N)c(O)n2C	78.0	–	–	–	–	–
CCN(CC)C(=S)SCC(=O)Nc1nc(=O)c2ccccc2s1	–	–	–	–	–	–
COC(=O)CC1C(=O)NCCN1C(=S)Nc1ccccc1Cl (configuration not stated)	–	–	–	–	–	–
O=C(COc1ncnc2cc([N+](=O)[O-])ccc12)NCCc1ccc(Cl)cc1	77	–	–	–	–	–
O=c1c(/C=N/OCc2ccc(Cl)cc2Cl)c[nH]n1-c1cccc(Cl)n1	–	–	–	–	–	–
Cc1c(NC(=O)C(C)OC(=O)c2ccc([N+](=O)[O-])s2)c(=O)n(-c2ccccc2)n1C (configuration not stated)	–	–	–	–	–	–
